Screening data (PubChem)
Tb PFK inh = T. brucei PFK enzyme inhibition; hit rate 0.17% among 330,000; Potency, µM (doses to about 57.5 µM), hits mostly inhibitors; T. brucei PFK, ADP-Glo luminescence; O15648; also: nearly all actives have a fitted effect of over 60% in size
Target sequence (O15648 whole entry, looked up): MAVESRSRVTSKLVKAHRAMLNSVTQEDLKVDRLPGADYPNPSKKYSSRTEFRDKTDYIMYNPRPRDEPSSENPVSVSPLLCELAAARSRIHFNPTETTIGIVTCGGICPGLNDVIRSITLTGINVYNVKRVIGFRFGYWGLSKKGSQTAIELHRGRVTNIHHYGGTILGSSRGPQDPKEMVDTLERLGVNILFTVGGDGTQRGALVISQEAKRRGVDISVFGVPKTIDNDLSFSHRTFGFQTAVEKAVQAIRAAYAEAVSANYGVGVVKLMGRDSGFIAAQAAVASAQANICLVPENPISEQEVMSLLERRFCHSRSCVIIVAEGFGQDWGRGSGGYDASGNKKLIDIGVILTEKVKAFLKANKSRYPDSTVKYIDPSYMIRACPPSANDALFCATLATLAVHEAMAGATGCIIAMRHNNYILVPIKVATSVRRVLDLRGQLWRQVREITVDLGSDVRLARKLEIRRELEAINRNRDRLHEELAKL
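Luminescent ADP detection (ADP-Glo, two-step: ATP depletion then ADP-to-ATP conversion for luciferase) reported PFK activity after 45 min room-temperature reaction of 1.25 nM enzyme with 0.5 mM F6P and 0.1 mM ATP at pH 8.0.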
CCT chaperon mod = cytosolic chaperonin activity modulation; purified chaperonin ATPase assay, HTRF ADP detection, 30 min; activity change, % (no concentration beside the values), hits read low; hit rate 0.3% among 360,000; AID 651819; in the data active = activity change below about -30%
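ATPase activity: ADP formed was measured by HTRF Transcreener (665/615 nm ratio) after 30 min at 37 deg C with 10 uM ATP. Compounds screened at one 76 uM concentration against 40 or 20 nM TRiC in Tris pH 7.4/KCl/MgCl2/DTT buffer.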
BCR signal inh = chronic active BCR signaling inhibition. hit rate 0.05% among 340,000. AID 493014. Potency, µM (series often up to 46.1 µM), hits mostly inhibitors. ABC-DLBCL IkBa-CBG/CBR reporter, luminescence ratio, 4 h; active = well fitted inhibition curve with a large enough effect in the signal ratio, with a control signal flat, not every such curve was filed as active; inconclusive = small, poorly fitted or top-dose-only effect, or effect the other way, or a change in a side signal; the % refers to the signal ratio
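TMD8 human ABC-DLBCL cells with doxycycline-inducible IκBα–green luciferase fusion and unfused red luciferase, in 0.5% FBS medium; compounds up to 46 uM, 4 h at 37C. Green/red luminescence ratio, filter-overlap corrected, fitted to concentration-response curves.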
S-ASM inh = inhibitors of human secretory acid sphingomyelinase; P17405; placental ASM, HMU-PC fluorogenic substrate, 60 min; Potency, µM (top dose mostly 57.5 µM), hits mostly inhibitors; hit rate 0.006% among 340,000; AID 504937
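qHTS format. ASM enzyme prepared from human placenta hydrolyses the fluorogenic substrate HMU-PC0 (9 uM final) over 60 min at 37 °C after a 10 min compound preincubation.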
TCR act = activates T cell receptor signaling; Potency, µM (doses to about 9.22 µM), usual class: activators; primary human leukocytes, anti-CD3, IL-2 HTRF, 48 h; 330,000 tested, under 10 active
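Primary human leukocytes were stimulated with a-CD3 beads plus compounds for 48 hr without co-stimulation; secreted IL-2 was quantified by HTRF using a-IL-2-K (europium cryptate) and a-IL-2-d2, excited at 320nm with acceptor emission read at 665nm.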
Large screens that a line does not name were inactive. Sampled rows, rich in hits. Any-hit rate of the full collection: about 0.49%. Unless noted, calls follow the shape of the dose curve; as a rule, active = well fitted curve in the direction sought with a large enough effect; inconclusive = small, poorly fitted or top-dose-only effect, or another doubt; inactive = no such curve, though single readings can be large; an effect the other way counts as inactive or inconclusive.

COc1ccc(CCCc2nnc(SCC(=O)Nc3ccc(C)cc3)o2)cc1C	none (no result: Tb PFK inh, CCT chaperon mod, S-ASM inh, TCR act)
O=C(NNC1CC(=O)N(c2ccc(Br)cc2)C1=O)c1cccnc1 (stereo unspecified)	none
CCCCc1ccc(N=N/C(C(=O)Nc2ccc(NC(C)=O)cc2OC)=C(/C)O)cc1	BCR signal inh inconclusive, S-ASM inh 22.4µM
COc1ccc2c(CN(C)c3ccccc3)cc(=O)oc2c1	BCR signal inh 15µM
O=C(CCCN1C(=O)C(c2ccccc2)Oc2cccnc21)NCCc1ccc(Cl)cc1 (stereo unspecified)	CCT chaperon mod -125
Cc1ccc(N2CC(NC(=O)CCCc3ccccc3)CC2=O)cc1 (stereo unspecified)	none (no result: Tb PFK inh, CCT chaperon mod, S-ASM inh, TCR act)
O=C(NCCO)N1c2ccccc2Sc2ccccc21	none (no result: TCR act)
Cc1ccccc1Cn1c(Oc2ccccc2F)nc2c1c(=O)n(C)c(=O)n2C	none (no result: Tb PFK inh, CCT chaperon mod, S-ASM inh, TCR act)
O=C(Oc1c(Cl)cc(Cl)c2cccnc12)c1cccc([N+](=O)[O-])c1	BCR signal inh 21µM
CCc1cccc(C)c1NS(=O)(=O)c1ccc2c(c1)NC(=O)C(C)C(=O)N2 (stereo unspecified)	none (no result: Tb PFK inh, CCT chaperon mod, S-ASM inh, TCR act)
CCCNC(=O)Nc1ccc(C)cc1C	CCT chaperon mod -45, BCR signal inh inconclusive
O=C(CSc1nc(=O)n(Cc2ccncc2)c2c1CCC2)Nc1cccc(F)c1	none (no result: Tb PFK inh, CCT chaperon mod, S-ASM inh, TCR act)
O=C1CC(c2ccccc2)c2c(n3ncnc3[nH]c2=O)N1 (stereo unspecified)	none (no result: Tb PFK inh, CCT chaperon mod, S-ASM inh, TCR act)
Cc1ccc(C)c(S(=O)(=O)NCCCN2CCOCC2)c1	none
CC(=O)Nc1cccc(-c2cn3ccccc3n2)c1	none
O=C(NCC(c1ccco1)N1CCc2ccccc21)C(=O)Nc1ccccc1F (stereo unspecified)	none
CCCn1c(SCC(=O)NCc2ccco2)nnc1C(C)C	CCT chaperon mod -41.8
COc1cc2ccccc2cc1C(=O)N/N=C/c1cccnc1	CCT chaperon mod -35
Cc1ccc(S(=O)(=O)CC(C)N2CCOCC2)c(S(=O)(=O)CC(C)N2CCOCC2)c1 (stereo unspecified)	CCT chaperon mod -41
O=S(=O)(NCc1cccnc1)c1ccc(Cl)c2ccccc12	BCR signal inh inconclusive
CCOC(=O)N1CCC(N(C(=O)Nc2ccc(Cl)c(Cl)c2)C(C)CC)CC1 (stereo unspecified)	Tb PFK inh 23.9µM, BCR signal inh inconclusive
CC(=O)Nc1ccc(NC(=O)c2ccccc2Sc2ccc([N+](=O)[O-])cc2Cl)cc1	CCT chaperon mod -34
COc1ccc2cc3cc(C(=O)NCc4ccc5c(c4)OCO5)oc3nc2c1	none
Cc1ccc(NC(=O)CCC(=O)NNC(=O)C(C)(C)C)c(C)c1	CCT chaperon mod -92
Cc1ccc(C(=O)c2cc([N+](=O)[O-])ccc2N2CC(C)OC(C)C2)cc1 (stereo unspecified)	BCR signal inh inconclusive
O=S(=O)(NCc1cccnc1)c1ccc(Cl)c(Cl)c1Cl	CCT chaperon mod -48
NC(=O)c1c(NC(=O)CS(=O)(=O)c2ccc(Cl)cc2)sc2c1CCCC2	none (no result: Tb PFK inh, CCT chaperon mod, S-ASM inh, TCR act)
COc1ccc(-c2nc3ccccc3o2)cc1NC(=O)CSc1ccc(Cl)cc1	CCT chaperon mod -90
Cc1cc2[nH]c(=O)c(=O)[nH]c2cc1S(=O)(=O)N1CCN(c2cccc(Cl)c2)CC1	S-ASM inh 20µM
O=C(NCCOC(=O)c1cccs1)c1cccnc1	none
COC(=O)c1ccccc1NC(=O)CN1CCC(NC(=O)c2ccc(C)cc2)CC1	none
CC(C)Oc1ccc(CCC(=O)N/N=C/c2ccc3c(c2)OCO3)cc1	none
Cc1cc2[nH]c(=O)c(=O)[nH]c2cc1S(=O)(=O)N1CCN(c2cccc(C)c2C)CC1	S-ASM inh inconclusive
COc1ccc(-c2cc(C(=O)Nc3cc(OC)c(OC)c(OC)c3)no2)cc1	CCT chaperon mod -34.0
COc1ccc(-c2nc3ccccc3o2)cc1OC	none
O=C(NC(=O)N1CCN(c2ccc([N+](=O)[O-])cn2)CC1)c1ccccc1F	none
COc1ccc(C(=O)CCC(=O)NC2=NCCS2)cc1	CCT chaperon mod -81
CCc1ccc2nc3n[nH]c(N)c3cc2c1	BCR signal inh 12.6µM
CCOC(=O)c1c(-c2ccccc2)nc2c(C)cccn12	CCT chaperon mod -119
Cn1c(=O)c2nc(SCC(=O)Nc3ccc(Cl)c(Cl)c3)n(C)c2n(C)c1=O	none (no result: Tb PFK inh, CCT chaperon mod, S-ASM inh, TCR act)
COc1ccccc1N1CCN(Cc2nc(N)nc(Nc3ccc(C)c(Cl)c3)n2)CC1	CCT chaperon mod -33.6, BCR signal inh inconclusive
C=CCNC(=S)Nc1cccc2[nH]ncc12	CCT chaperon mod -32 (no result: TCR act)
O=C(NCc1ccc2c(c1)OCO2)c1cc([N+](=O)[O-])ccc1N1CCCCC1	BCR signal inh 23µM
